Results: PubChem BioAssay (EPA / NIEHS)
Records with an inconclusive call do not appear. The source made the active and inactive calls. The calls were made as follows: active = hit-call score of the fitted dose curve at least 0.9, where 1 is the maximum; inconclusive = response in the unintended direction; inactive = score below 0.9.

Assays:
[1] = biological target: human Dopamine Receptor D4.4 (DRD4.4), DRD4 (gene 1815) (UniProt P21917); assay: NVS_GPCR_hDRD4.4: NovaScreen (NVS) G Protein-Coupled Receptor Assay for human Dopamine Receptor D4.4 (DRD4.4) (AID 2283264)
Chain of human Dopamine Receptor D4.4 (DRD4.4), DRD4 (gene 1815) (P21917 whole entry, looked up): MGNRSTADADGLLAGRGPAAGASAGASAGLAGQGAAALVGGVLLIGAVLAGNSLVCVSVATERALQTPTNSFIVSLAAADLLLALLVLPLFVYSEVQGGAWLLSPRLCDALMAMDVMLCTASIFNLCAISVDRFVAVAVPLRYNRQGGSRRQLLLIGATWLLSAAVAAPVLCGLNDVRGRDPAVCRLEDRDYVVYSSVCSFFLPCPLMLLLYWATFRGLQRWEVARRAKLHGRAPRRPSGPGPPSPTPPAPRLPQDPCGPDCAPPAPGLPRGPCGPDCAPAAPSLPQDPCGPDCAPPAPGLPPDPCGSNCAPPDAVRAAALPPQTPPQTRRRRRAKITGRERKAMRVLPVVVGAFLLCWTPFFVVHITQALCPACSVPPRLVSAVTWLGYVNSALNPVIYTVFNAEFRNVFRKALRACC
In short: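 Filter-binding assay with a tritiated or iodinated ligand, cell-free receptor prepared from CHO, 1 hour. Loss of bound radioactivity versus DMSO; single 25 uM duplicate screen, then concentration-response for actives.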

[2] = biological target: human Endothelin Receptor Type A (ETA), EDNRA (gene 1909) (UniProt P25101); assay: NVS_GPCR_hETA: NovaScreen (NVS) G Protein-Coupled Receptor Assay for human Endothelin Receptor Type A (ETA) (AID 2283265)
In short: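 Binding of radioligand to membrane protein extracted from SH-SY5Y cells was read by filtration and scintillation after 3 h. Compounds were screened at 25 uM in duplicate, with hits followed up in singleton concentration series to 50 uM.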

[3] = biological target: human Dopamine Receptor D2 (DRD2), DRD2 (gene 1813) (UniProt P14416); assay: NVS_GPCR_hDRD2s: NovaScreen (NVS) G Protein-Coupled Receptor Assay for human Dopamine Receptor D2 (DRD2) (AID 2283266)
Chain of human Dopamine Receptor D2 (DRD2), DRD2 (gene 1813) (P14416 whole entry, looked up): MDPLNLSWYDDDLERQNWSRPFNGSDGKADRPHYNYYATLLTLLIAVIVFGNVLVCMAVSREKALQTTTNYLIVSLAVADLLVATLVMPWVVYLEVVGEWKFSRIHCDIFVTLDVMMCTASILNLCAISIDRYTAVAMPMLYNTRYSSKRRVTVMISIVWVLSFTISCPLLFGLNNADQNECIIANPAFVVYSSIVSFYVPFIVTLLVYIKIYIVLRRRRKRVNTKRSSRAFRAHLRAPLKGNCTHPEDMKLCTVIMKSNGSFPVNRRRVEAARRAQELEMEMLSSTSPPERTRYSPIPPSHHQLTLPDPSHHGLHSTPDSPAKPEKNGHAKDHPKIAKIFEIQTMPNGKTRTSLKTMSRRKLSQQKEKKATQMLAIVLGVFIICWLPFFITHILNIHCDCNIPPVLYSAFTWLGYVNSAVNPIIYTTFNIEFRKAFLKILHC
In short: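 Test compound (25 uM, duplicate in the primary screen; concentration series at follow-up) competed with radioligand for human DRD2 in CHO-derived membrane protein. Filter-based scintillation counting was done 1.5 hours after dosing, with loss of signal analysed against DMSO.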

[4] = biological target: human Leukotriene B4 Receptor 1 (LTB4-BLT1), LTB4R (gene 1241) (UniProt Q15722); assay: NVS_GPCR_hLTB4_BLT1: NovaScreen (NVS) G Protein-Coupled Receptor Assay for human Leukotriene B4 Receptor 1 (LTB4-BLT1) (AID 2283271)
In short: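 Cell-free human neutrophil receptor preparation, 1 h exposure, radioligand binding read by filter scintillation counting. Single 25 uM duplicate screen, then concentration series topping at 50 uM; binding loss scored against DMSO baseline.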

[5] = biological target: Muscarinic acetylcholine receptor M2 (Homo sapiens) (UniProt P08172); assay: NVS_GPCR_hM2: NovaScreen (NVS) G Protein-Coupled Receptor Assay for human Muscarinic, M2 Receptor (AID 2283273)
Chain of Muscarinic acetylcholine receptor M2 (Homo sapiens) (P08172 whole entry, looked up): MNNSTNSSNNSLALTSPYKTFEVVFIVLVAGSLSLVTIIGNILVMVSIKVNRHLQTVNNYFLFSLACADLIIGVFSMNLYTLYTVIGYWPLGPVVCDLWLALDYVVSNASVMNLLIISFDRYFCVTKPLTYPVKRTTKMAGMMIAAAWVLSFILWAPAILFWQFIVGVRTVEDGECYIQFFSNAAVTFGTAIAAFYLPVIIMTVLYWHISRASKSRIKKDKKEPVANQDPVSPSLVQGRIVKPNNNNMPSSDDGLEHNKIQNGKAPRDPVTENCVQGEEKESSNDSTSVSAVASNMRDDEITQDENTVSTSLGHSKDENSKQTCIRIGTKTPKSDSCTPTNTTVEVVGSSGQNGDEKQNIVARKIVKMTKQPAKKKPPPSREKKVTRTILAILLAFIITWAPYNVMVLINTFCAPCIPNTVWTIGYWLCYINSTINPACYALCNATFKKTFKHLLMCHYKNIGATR
In short: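 Filter-based radiodetection read bound radioligand 1 h after dosing CHO-derived membrane protein. Single-concentration duplicates (25 uM) first, then concentration-response for actives; signal loss versus DMSO scored.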

[6] = biological target: human Muscarinic, M4 Receptor, CHRM4 (gene 1132) (UniProt P08173); assay: NVS_GPCR_hM4: NovaScreen (NVS) G Protein-Coupled Receptor Assay for human Muscarinic, M4 Receptor (AID 2283274)
Chain of human Muscarinic, M4 Receptor, CHRM4 (gene 1132) (P08173 whole entry, looked up): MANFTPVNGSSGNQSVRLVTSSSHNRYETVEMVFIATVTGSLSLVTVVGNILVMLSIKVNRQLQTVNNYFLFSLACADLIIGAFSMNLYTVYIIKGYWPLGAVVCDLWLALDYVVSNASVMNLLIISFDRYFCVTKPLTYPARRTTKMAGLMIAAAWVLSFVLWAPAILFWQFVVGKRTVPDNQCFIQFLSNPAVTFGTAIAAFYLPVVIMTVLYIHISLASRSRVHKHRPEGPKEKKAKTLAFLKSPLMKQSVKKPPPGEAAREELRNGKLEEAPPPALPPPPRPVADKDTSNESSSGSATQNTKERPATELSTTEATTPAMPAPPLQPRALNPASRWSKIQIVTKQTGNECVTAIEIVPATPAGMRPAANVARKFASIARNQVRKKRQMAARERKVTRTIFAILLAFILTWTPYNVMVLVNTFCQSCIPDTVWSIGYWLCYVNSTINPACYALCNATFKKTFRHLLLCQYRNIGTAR
In short: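 Filter-based scintillation counting of radioligand bound to CHO-expressed human M4 preparations after 1 h; loss of signal fitted versus DMSO. Initial duplicate testing at 25 uM, concentration-response follow-up for actives.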

[7] = biological target: Muscarinic acetylcholine receptor M5 (Homo sapiens) (UniProt P08912); assay: NVS_GPCR_hM5: NovaScreen (NVS) G Protein-Coupled Receptor Assay for human Muscarinic, M5 Receptor (AID 2283275)
Chain of Muscarinic acetylcholine receptor M5 (Homo sapiens) (P08912 whole entry, looked up): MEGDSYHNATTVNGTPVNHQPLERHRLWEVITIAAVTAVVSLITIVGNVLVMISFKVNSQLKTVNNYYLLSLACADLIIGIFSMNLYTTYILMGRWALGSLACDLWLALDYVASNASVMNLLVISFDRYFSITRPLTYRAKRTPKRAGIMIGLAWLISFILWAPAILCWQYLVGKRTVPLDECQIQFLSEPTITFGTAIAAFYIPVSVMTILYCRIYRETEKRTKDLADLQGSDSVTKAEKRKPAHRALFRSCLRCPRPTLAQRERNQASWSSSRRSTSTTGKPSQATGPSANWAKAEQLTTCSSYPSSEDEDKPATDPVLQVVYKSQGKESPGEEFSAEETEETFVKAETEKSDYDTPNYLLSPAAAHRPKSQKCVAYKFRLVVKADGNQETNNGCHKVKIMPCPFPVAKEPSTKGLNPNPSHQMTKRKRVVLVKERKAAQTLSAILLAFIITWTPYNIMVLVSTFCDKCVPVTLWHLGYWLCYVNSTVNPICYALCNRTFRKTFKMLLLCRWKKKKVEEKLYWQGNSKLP
In short: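 Chemicals passing a primary duplicate screen at 25 uM were run as singleton concentration series, maximum 50 uM. Displacement of a specific radioligand from CHO-extracted receptor was read by filter scintillation after 1 h, relative to DMSO.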

[8] = biological target: human Neuropeptide Receptor Y1 (NPY1), NPY1R (gene 4886) (UniProt P25929); assay: NVS_GPCR_hNPY1: NovaScreen (NVS) G Protein-Coupled Receptor Assay for human Neuropeptide Receptor Y1 (NPY1) (AID 2283276)
Chain of human Neuropeptide Receptor Y1 (NPY1), NPY1R (gene 4886) (P25929 whole entry, looked up): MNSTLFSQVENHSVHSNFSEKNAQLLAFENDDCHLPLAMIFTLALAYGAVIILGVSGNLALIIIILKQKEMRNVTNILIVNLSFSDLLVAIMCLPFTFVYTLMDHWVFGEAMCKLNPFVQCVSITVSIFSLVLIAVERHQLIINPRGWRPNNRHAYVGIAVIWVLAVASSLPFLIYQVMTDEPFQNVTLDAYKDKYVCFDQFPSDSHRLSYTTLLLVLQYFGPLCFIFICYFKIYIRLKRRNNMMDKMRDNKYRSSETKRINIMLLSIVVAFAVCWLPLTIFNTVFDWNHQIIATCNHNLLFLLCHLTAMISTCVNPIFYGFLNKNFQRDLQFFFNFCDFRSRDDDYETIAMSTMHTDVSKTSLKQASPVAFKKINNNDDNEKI
In short: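 Displacement of specific radioligand from NPY1 receptor of SK-N-MC origin, read by filtration and scintillation after 1 h. Compounds first tested at 25 uM in duplicate, then actives in concentration series; signal loss relative to DMSO.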

[9] = biological target: Neuropeptide Y receptor type 2 (Homo sapiens) (UniProt P49146); assay: NVS_GPCR_hNPY2: NovaScreen (NVS) G Protein-Coupled Receptor Assay for human Neuropeptide Receptor Y2 (NPY2) (AID 2283277)
In short: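 Chemicals were first tested in duplicate at 25 uM, then actives in singleton concentration series to 50 uM. Tracer binding to SK-N-MC-derived protein measured cell-free after 1 h via filter scintillation; signal loss relative to DMSO.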

[10] = biological target: human Neurokinin, NK2 Receptor, TACR2 (gene 6865) (UniProt P21452); assay: NVS_GPCR_hNK2: NovaScreen (NVS) G Protein-Coupled Receptor Assay for human Neurokinin, NK2 Receptor (AID 2283278);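 also: actives reduce bound radioligand signal relative to DMSO baseline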
Chain of human Neurokinin, NK2 Receptor, TACR2 (gene 6865) (P21452 whole entry, looked up): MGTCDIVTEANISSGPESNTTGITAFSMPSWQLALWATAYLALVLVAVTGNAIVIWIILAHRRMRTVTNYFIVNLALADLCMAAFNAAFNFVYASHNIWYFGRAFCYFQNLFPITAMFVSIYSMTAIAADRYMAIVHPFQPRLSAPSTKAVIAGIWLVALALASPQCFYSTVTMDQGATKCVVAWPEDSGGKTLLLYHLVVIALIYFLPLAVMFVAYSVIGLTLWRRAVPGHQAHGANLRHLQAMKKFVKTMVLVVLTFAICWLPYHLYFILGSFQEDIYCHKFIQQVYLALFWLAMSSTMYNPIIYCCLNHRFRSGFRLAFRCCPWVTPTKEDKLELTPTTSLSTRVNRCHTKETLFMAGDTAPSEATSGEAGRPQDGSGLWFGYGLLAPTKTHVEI
In short: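 Test chemicals displace a radioligand from receptor prepared from CHO cells in a cell-free format, read after 4 hours by scintillation counting on filters. Screening starts at 25 uM in duplicate, and active chemicals then go to concentration series.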

[11] = biological target: human Orphanin, Opioid Related Nociceptin Receptor 1 (ORL1), OPRL1 (gene 4987) (UniProt P41146); assay: NVS_GPCR_hORL1: NovaScreen (NVS) G Protein-Coupled Receptor Assay for human Orphanin, Opioid Related Nociceptin Receptor 1 (ORL1) (AID 2283283)
In short: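 Cell-free binding using HEK293-derived receptor protein: radioligand displacement measured by filter scintillation 1 hour after dosing. Primary testing at 25 uM in duplicate, followed by singleton concentration series up to 50 uM; DMSO served as negative control.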

[12] = biological target: mouse Cholecystokinin, CCK1 Receptor (CCKA), Cckar (gene 12425) (UniProt O08786); assay: NVS_GPCR_mCCKAPeripheral: NovaScreen (NVS) G Protein-Coupled Receptor Assay for mouse Cholecystokinin, CCK1 Receptor (CCKA) (AID 2283285)
Chain of mouse Cholecystokinin, CCK1 Receptor (CCKA), Cckar (gene 12425) (O08786 whole entry, looked up): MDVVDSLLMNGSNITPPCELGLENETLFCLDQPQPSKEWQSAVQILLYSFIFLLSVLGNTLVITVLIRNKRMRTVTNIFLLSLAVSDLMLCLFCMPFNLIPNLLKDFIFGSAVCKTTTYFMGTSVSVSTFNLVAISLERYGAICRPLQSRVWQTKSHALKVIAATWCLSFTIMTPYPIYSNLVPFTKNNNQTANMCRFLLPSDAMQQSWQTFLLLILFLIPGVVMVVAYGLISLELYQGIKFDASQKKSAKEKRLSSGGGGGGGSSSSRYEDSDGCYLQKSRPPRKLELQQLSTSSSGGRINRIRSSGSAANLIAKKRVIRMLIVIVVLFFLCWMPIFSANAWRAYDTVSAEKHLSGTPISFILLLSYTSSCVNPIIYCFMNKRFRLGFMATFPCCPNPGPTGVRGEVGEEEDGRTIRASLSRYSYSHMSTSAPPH
In short: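 Chemicals were first screened in duplicate at 25 uM, with those meeting threshold (e.g., 30% inhibition) retested in singleton concentration series to 50 uM maximum. Binding of radioligand to mouse pancreatic membranes was read after 2 h by filtration and scintillation counting.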

[13] = biological target: human Histamine 1 Receptor (H1), HRH1 (gene 3269) (UniProt P35367); assay: NVS_GPCR_hH1: NovaScreen (NVS) G Protein-Coupled Receptor Assay for human Histamine 1 Receptor (H1) (AID 2283268)
Chain of human Histamine 1 Receptor (H1), HRH1 (gene 3269) (P35367 whole entry, looked up): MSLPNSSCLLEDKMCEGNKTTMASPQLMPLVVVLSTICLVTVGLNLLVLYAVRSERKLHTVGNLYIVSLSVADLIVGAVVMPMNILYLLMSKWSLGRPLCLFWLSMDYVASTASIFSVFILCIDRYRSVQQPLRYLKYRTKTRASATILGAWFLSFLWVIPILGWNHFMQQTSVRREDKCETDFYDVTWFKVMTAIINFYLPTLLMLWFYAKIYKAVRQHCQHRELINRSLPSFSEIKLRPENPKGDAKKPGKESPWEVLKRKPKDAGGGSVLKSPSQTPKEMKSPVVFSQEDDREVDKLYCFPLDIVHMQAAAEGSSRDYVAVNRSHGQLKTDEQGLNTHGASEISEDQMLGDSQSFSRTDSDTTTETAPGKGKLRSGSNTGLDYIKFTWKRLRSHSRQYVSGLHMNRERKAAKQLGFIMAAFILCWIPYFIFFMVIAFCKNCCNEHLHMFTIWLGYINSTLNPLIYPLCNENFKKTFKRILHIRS
In short: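 Filter-based scintillation detection of radioligand binding to human H1, 1 h incubation; chemicals screened in duplicate at 25 uM, then concentration-response; signal loss relative to DMSO taken as activity.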

[14] = biological target: D(1A) dopamine receptor (Homo sapiens) (UniProt P21728); assay: NVS_GPCR_hDRD1: NovaScreen (NVS) G Protein-Coupled Receptor Assay for human Dopamine Receptor D1 (DRD1) (AID 2283269)
Chain of D(1A) dopamine receptor (Homo sapiens) (P21728 whole entry, looked up): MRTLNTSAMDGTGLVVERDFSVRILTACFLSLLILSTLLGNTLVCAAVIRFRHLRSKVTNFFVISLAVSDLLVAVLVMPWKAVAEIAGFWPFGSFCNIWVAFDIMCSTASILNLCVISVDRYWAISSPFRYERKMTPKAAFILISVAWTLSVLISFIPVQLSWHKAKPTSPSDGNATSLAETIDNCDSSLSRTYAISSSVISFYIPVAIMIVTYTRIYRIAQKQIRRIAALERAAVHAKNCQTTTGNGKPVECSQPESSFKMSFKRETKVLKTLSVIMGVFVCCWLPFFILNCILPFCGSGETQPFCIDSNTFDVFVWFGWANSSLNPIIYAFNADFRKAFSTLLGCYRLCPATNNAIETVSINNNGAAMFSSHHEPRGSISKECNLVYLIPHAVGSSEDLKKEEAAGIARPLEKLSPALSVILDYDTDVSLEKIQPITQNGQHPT
In short: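 Extracted HEK293 DRD1 is incubated 1 h with compound and a tritiated or iodinated radioligand, then filtered and counted. Screening runs 25 uM in duplicate with on-plate positive and negative controls.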

[15] = biological target: Muscarinic acetylcholine receptor M1 (Homo sapiens) (UniProt P11229); assay: NVS_GPCR_hM1: NovaScreen (NVS) G Protein-Coupled Receptor Assay for human Muscarinic, M1 Receptor (AID 2283270)
Chain of Muscarinic acetylcholine receptor M1 (Homo sapiens) (P11229 whole entry, looked up): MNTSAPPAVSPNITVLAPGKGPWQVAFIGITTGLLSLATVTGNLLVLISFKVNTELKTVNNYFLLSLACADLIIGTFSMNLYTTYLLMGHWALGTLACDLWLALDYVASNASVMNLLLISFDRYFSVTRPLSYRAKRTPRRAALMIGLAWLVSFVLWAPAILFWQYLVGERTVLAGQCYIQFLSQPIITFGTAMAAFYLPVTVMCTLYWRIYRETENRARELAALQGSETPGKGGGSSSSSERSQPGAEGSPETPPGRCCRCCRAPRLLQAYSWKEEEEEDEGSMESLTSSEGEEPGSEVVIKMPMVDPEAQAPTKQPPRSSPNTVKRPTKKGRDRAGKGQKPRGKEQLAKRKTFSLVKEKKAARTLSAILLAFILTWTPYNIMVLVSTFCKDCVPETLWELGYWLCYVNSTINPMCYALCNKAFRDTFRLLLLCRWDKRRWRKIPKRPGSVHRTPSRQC
In short: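 Actives from a duplicate 25 uM single-point screen were retested in concentration series. Binding measured as displacement of a radioligand from CHO-derived receptor preparation, 1 h incubation, filtration and scintillation counting, analysed as signal loss against DMSO.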

[16] = biological target: human Neurotensin Receptor (NTS), NTSR1 (gene 4923) (UniProt P30989); assay: NVS_GPCR_hNTS: NovaScreen (NVS) G Protein-Coupled Receptor Assay for human Neurotensin Receptor (NTS) (AID 2283279)
In short: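 Compounds competed with a radiolabelled ligand for binding to CHO-derived human neurotensin receptor; bound signal counted after filtration, 1 h. Screened first at a single concentration of 25 uM in duplicate, then concentration series to 50 uM maximum for actives.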

[17] = biological target: human Vasopressin 1A Receptor (V1A), AVPR1A (gene 552) (UniProt P37288); assay: NVS_GPCR_hV1A: NovaScreen (NVS) G Protein-Coupled Receptor Assay for human Vasopressin 1A Receptor (V1A) (AID 2283284)
In short: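 Single-concentration duplicate screen at 25 uM, with concentration-response follow-up (top 50 uM) for actives. The assay measured displacement of a radioligand from human platelet-derived receptor after 1.5 h, detected by filtration and scintillation counting.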

[18] = biological target: human Thromboxane A2 Receptor (TXA2), TBXA2R (gene 6915) (UniProt P21731); assay: NVS_GPCR_hTXA2: NovaScreen (NVS) G Protein-Coupled Receptor Assay for human Thromboxane A2 Receptor (TXA2) (AID 2283282);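 also: actives reduce bound radioligand signal relative to DMSO baseline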
In short: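 Human platelet membranes tested for radioligand displacement by filtration and scintillation counting 1 h post-dose. Screened in duplicate at 25 uM; activity fitted as signal loss relative to DMSO.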

Question: How did the outcome [1] turn out when `Oc1ccc2ccccc2c1` was run?
Answer: inactive

Question: Which AC50 [1] does the source give for `CN(C)c1ccc(C(=C2C=CC(=[N+](C)C)C=C2)c2ccc(N(C)C)cc2)cc1` here?
Answer: 1.11 µM (active)

Question: And the AC50 [2]?
Answer: 1.81 µM (active)

Question: What about the AC50 [3] of the same compound?
Answer: 2.02 µM (active)

Question: And the AC50 [4]?
Answer: 8.85 µM (active)

Question: And the AC50 [5]?
Answer: 0.939 µM (active)

Question: What about the AC50 [6] of the same compound?
Answer: 0.863 µM (active)

Question: And the AC50 [7]?
Answer: 0.861 µM (active)

Question: And the AC50 [8]?
Answer: 13.3 µM (active)

Question: And the AC50 [9]?
Answer: 16.6 µM (active)

Question: What about the AC50 [10] of the same compound?
Answer: 3.82 µM (active)

Question: What about the AC50 [11] of the same compound?
Answer: 21.8 µM (active)

Question: And the AC50 [12]?
Answer: 10.8 µM (active)

Question: With `CCCCCCCCOC(=O)c1cc(O)c(O)c(O)c1` as the compound, how does the AC50 [3] read?
Answer: 25 µM (active)

Question: And the AC50 [13]?
Answer: 42.8 µM (active)

Question: What about the AC50 [6] of the same compound?
Answer: 8.67 µM (active)

Question: What about the AC50 [10] of the same compound?
Answer: 7.2 µM (active)

Question: `CCCCCCCCCCCC[N+](C)(C)C` was tested. Which AC50 [3] did it give?
Answer: 13 µM (active)

Question: What about the AC50 [13] of the same compound?
Answer: 15.7 µM (active)

Question: What about the AC50 [14] of the same compound?
Answer: 16.1 µM (active)

Question: What about the AC50 [15] of the same compound?
Answer: 4.64 µM (active)

Question: What about the AC50 [5] of the same compound?
Answer: 1.39 µM (active)

Question: And the AC50 [6]?
Answer: 2.77 µM (active)

Question: And the AC50 [7]?
Answer: 1.93 µM (active)

Question: And the AC50 [8]?
Answer: 16 µM (active)

Question: And the AC50 [9]?
Answer: 38.9 µM (active)

Question: And the AC50 [10]?
Answer: 18.6 µM (active)

Question: And the AC50 [16]?
Answer: 11.7 µM (active)

Question: What about the outcome [17] of the same compound?
Answer: inactive

Question: What about the AC50 [12] of the same compound?
Answer: 20.6 µM (active)

Question: Which results are given for `Cc1cc2c(cc1C(F)(F)F)N(C(=O)Nc1ccc(Oc3cccnc3C)nc1)CC2`?
Answer: AC50 [3]: 0.0486 µM (active); AC50 [12]: 13.3 µM (active)

Question: Which results are given for `CCCCCCCCN(C)CCCCCCCC`?
Answer: outcome [3]: inactive; outcome [6]: inactive

Question: With `O=C(Nc1ccc(Cl)cc1)Nc1ccc(Cl)c(Cl)c1` as the compound, how does the outcome [3] read?
Answer: inactive

Question: `CCN(CC)C(=O)c1cc(S(=O)(=O)Cc2ccccc2)c(N2CCC(c3ccccc3)CC2)cc1N(CC)CCN(C)C` was tested. Which AC50 [1] did it give?
Answer: 16.3 µM (active)

Question: What about the AC50 [3] of the same compound?
Answer: 1.05 µM (active)

Question: And the outcome [13]?
Answer: inactive

Question: And the AC50 [14]?
Answer: 5.59 µM (active)

Question: And the AC50 [15]?
Answer: 8.82 µM (active)

Question: And the AC50 [6]?
Answer: 9.84 µM (active)

Question: And the AC50 [7]?
Answer: 6.24 µM (active)

Question: And the AC50 [8]?
Answer: 14.6 µM (active)

Question: What about the AC50 [10] of the same compound?
Answer: 4.95 µM (active)

Question: What about the outcome [18] of the same compound?
Answer: inactive
